Experimental findings from the supplement of paper PMC13380429 are described below.

The assay relates to Vero E6 infected with SARS-CoV-2. In words: SARS-CoV-2 infection rate relative to infected DMSO; higher = more infection, active = 60 or less. The following applies: 24 h.
As to `Cc1ccc(-c2ncn(-c3ccc(Nc4nccc(-c5cccc(N6CCOCC6)c5)n4)cc3)n2)cn1` (10 µM), the SARS-CoV-2 infection rate was 102% (inactive).
To `CCS(=O)(=O)c1cccc(-c2cc(C(=O)NC3CCN(C)CC3)c(C)c3[nH]c4ncc(C)cc4c23)c1` (0.833333 µM) belongs 105% (inactive); to `CC(C)C(=O)OC[C@@]1(N=[N+]=[N-])O[C@@H](n2ccc(N)nc2=O)[C@H](OC(=O)C(C)C)[C@@H]1OC(=O)C(C)C` [balapiravir] (10 µM), 88% (inactive); to `C=CC[N@@+]12CC[C@@]34c5ccccc5N5/C=C6/[C@H]7C[C@H]8[C@@]9(CC[N@@+]8(CC=C)C/C7=C/CO)c7ccccc7N(/C=C(/[C@@H](C[C@@H]31)/C(=C\CO)C2)[C@H]54)[C@@H]69` [alcuronium] (10 µM), 114% (inactive).
With `COc1ccc(-c2ccc3c(N4CCOCC4)nc(N4C[C@@H](C)O[C@@H](C)C4)nc3n2)cc1CO` (0.833333 µM), the SARS-CoV-2 infection rate was 110% (inactive).
To `O=C(O)c1ccc2cc(-c3ccc(O)c(C45CC6CC(CC(C6)C4)C5)c3)ccc2c1` (0.833333 µM) belongs 87.5% (inactive); to `COC(=O)C1=C(C)NC(C)=C([N+](=O)[O-])[C@@H]1c1ccccc1C(F)(F)F` (racemic) (10 µM), 91.8% (inactive); to `CN1C(=O)OC(C)(C)C1=O` [trimethadione] (10 µM), 106% (inactive).
To `COc1cc(OC)c(NC(=O)Nc2cc(C)on2)cc1Cl` (10 µM) belongs 87% (inactive); to `CC(C)c1cc(C(C)C)c(CC(=O)NS(=O)(=O)Oc2c(C(C)C)cccc2C(C)C)c(C(C)C)c1` [avasimibe] (10 µM), 110% (inactive).
As for `Nc1nc(=O)c2sc(=O)n([C@@H]3O[C@H](CO)[C@@H](O)[C@H]3O)c2[nH]1` (10 µM), the SARS-CoV-2 infection rate is 100% (inactive).
In the case of `COc1ccc(-c2coc3cc(O)ccc3c2=O)cc1` [formononetin] (10 µM), the SARS-CoV-2 infection rate was 106% (inactive).
With `CC(Cc1cccc(C(F)(F)F)c1)NCCOC(=O)c1ccccc1` (configuration not stated) [benfluorex] (10 µM), the SARS-CoV-2 infection rate was 104% (inactive).
As for `CN(C)CCCn1cc(C2=C(c3c[nH]c4ccccc34)C(=O)NC2=O)c2ccccc21` (0.833333 µM), the SARS-CoV-2 infection rate was 104% (inactive).
To `Cc1cc(C)c(S(=O)(=O)Nc2cccc(C(F)(F)F)c2)c(C)c1` (10 µM) belongs 108% (inactive); to `c1ccc2c(c1)CCC[C@H]2Nc1nc2ccccc2[nH]1` (10 µM), 89% (inactive); to `CC(=O)CCCCn1c(=O)c2c(ncn2C)n(C)c1=O` [pentoxifylline] (10 µM), 104% (inactive).
In the case of `C1CCC2(CC1)CCNCC2` [4,4-pentamethylenepiperidine] (10 µM), the SARS-CoV-2 infection rate is 104% (inactive).
Turning to `CNC(=C[N+](=O)[O-])NCCSCc1ccc(CN(C)C)o1` [ranitidine] (10 µM), the SARS-CoV-2 infection rate was 111% (inactive).
Consider `N#Cc1ccc(-c2ccc(S(=O)(=O)Nc3cccc(N)n3)cc2)cc1` (10 µM), for which the SARS-CoV-2 infection rate was 120% (inactive).
The figure for `CC1=CC[C@@H](C(C)(C)O)C[C@@H]1O` [sobrepin] (10 µM) is 114% (inactive).
To `CN(C)CC(=O)Nc1ccc2[nH]c(=O)c3ccccc3c2c1` (10 µM) belongs 92.5% (inactive).
